From PubChem BioAssay (NCI)
“And” between values parts separate entries of the source, which are not always exact repeats. Identical values can stand only once. Compounds without any hit were thinned out: in the full panel of roughly 83,000, 20% have a hit.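 Each cell line was grown in a 96-well plate and treated with one concentration of compound for 48 hours. Values below 10 were considered active.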 Where a structure was tested more than once in an assay, its records may differ in their call. The source made the active and inactive calls.

tested on: PC-3 prostate; assay: NCI-60 one-dose screen, 48 h (100 = growth as untreated, 0 = no growth, -100 = all killed); details: 10 µM unless noted
Description: Growth inhibition of the PC-3 human tumor cell line is measured as a screen for anti-cancer activity. Cells are grown in 96 well plates and exposed to the test compound for 48 hours. Compounds are tested at a single concentration, which is 10^-5 M for most compounds. The reported endpoint is percent growth (GI% or GIPRCNT), where numbers from 0 - 100% represent growth inhibition, and numbers from -100% - 0 represent cell death. For example, a value of 40 represents 60% growth inhibition. A value of 0 means no net growth occurred over the course of the experiment. A value of -40 indicates 40% of cells at the beginning of the experiment died by the end of the experiment. A value of -100 means all cells are dead at the end of the experiment.
NCI-60 Human Tumor Cell Lines Screen was performed using the standard one-dose NCI protocol, which is described in more detail at https://dtp.cancer.gov/discovery_development/nci-60/default.htm.
Compounds with GIPRCNT values below 10 were considered active. Activity score was based on GIPRCNT using the following formula: […]
Score is 0 for GIPRCNT values of 100 or above, 50 for GIPRCNT values of 0, and 100 for GIPRCNT values of -100.

Structure (SMILES)	growth
OC(c1cc(-c2ccc(C(F)(F)F)cc2)nc(C(F)(F)F)c1)C1CCCCN1 (stereo not given)	-29.2% (active) and -43.2% (active) and 17% (inactive)
CCCCCCCCCCCC1N=C(N)N=C(N)N1c1cccc(Br)c1 (stereo not given)	-55.2% (active)
CCN1/C(=C/C(C)=C/c2sc3ccc4ccccc4c3[n+]2CC)Sc2ccc3ccccc3c21	-84% (active)
O=C(c1ccccc1)c1ccc(O)c2ncccc12	32.2% (inactive)
CN(C)c1ccc(/C=C/c2ccnc3ccccc23)cc1	53% (inactive)
CCN(CC)CC(O)c1cc(-c2ccc(Cl)cc2)nc2cc(Cl)ccc12 (stereo not given)	28.5% (inactive)
CCOc1cc(F)c([N+](=O)[O-])cc1[N+](=O)[O-]	66.4% (inactive)
O=[N+]([O-])c1ccc2c(c1)Cc1ccccc1-2	96.7% (inactive)
COc1ccc2nc3cc(Cl)ccc3c(NCCCCCN3CCCCC3)c2c1	-45.3% (active)
N#CCc1cccc2ccccc12	90.9% (inactive)
Cc1ccccc1N=C(N)Nc1ccccc1C (tested in a mixture with another compound)	70.7% (inactive)
CCc1cccc(CC)c1N1C(=O)C=CC1=O	110% (inactive)
Cc1cc(N/N=C/c2ccccn2)nc2ccccc12	28.3% (inactive)
CC(=O)N1CC(=O)NC1=S	97.9% (inactive)
Oc1ccc(Cl)cc1C(c1cc(Cl)ccc1O)C(Cl)(Cl)Cl	6.26% (active)
O=C(NOC(=O)c1ccccc1)c1ccccc1	90.2% (inactive)
CCCOC(=O)c1nc(N(CC2CCCCC2)C(=O)NC)sc1/N=C/c1ccccc1	25.3% (inactive)
CC[n+]1ccc(Nc2ccc(NC(=O)c3ccc(Nc4cc[n+](CC)c5ccc([N+](=O)[O-])cc45)cc3)cc2)cc1	54.2% (inactive)
CCCOS(=O)(=O)c1ccccc1	92.1% (inactive)
O=C(OC12CC3CC(CC(C3)C1)C2)c1ccc(NCc2cc(O)ccc2O)cc1	-16.5% (active)

Structure (SMILES)	growth
CC(C)c1ccc(Nc2n[nH]c(=S)s2)cc1	93.6% (inactive)
Cc1nnc(N/N=C/c2ccc([N+](=O)[O-])o2)[nH]c1=O	3.62% (active)
Cc1cc(C)c([I+]c2c(C)cc(C)cc2C)c(C)c1	-16.7% (active)
CCCCCCCCCCCCNCCCc1ccccc1	78.9% (inactive)
O=C1/C(=C/c2ccccc2)CCC/C1=C\c1ccccc1	88.9% (inactive)
C[C@@]1(CO)[C@H](O)CC[C@@]2(C)[C@H]1CC[C@H]1C[C@@H]3C[C@@]12CC[C@@]3(O)COC(=O)CN	45.4% (inactive)
c1ccc(-c2cccc(-c3ccccn3)n2)nc1	31.2% (inactive)
C/C(=N/NC(N)=S)c1ccc(C)cc1	90.6% (inactive)
O=C(Cc1nc2cc(Cl)c(Cl)cc2nc1CC(=O)c1cccnc1)c1cccnc1	70.2% (inactive)
CN(C)CCN(C)CC(C)(C)C(=O)/C=C/c1ccc(Cl)c(Cl)c1	-87.2% [100 µM] (active)
COc1cc2c(c(OC)c1OC)-c1ccc(NCc3ccccc3)c(=O)cc1[C@@H](NC(C)=O)CC2	21.8% (inactive)
CCCCCCCCCCCC1=NCCCN1CCCC	89.1% (inactive)
CC(C)N=C(N)/N=C(\N)Nc1ccc2ccc3ccccc3c2c1	-7.75% (active)
CC1=CC(=O)C=CC1(C)C(Cl)(Cl)Cl (stereo not given)	92.9% (inactive)
Nc1nc2ncc(CNc3ccc(C(=O)NC(CCC(=O)NC(CCC(=O)NC(CCC(=O)NC(CCC(=O)NC(CCC(=O)O)C(=O)O)C(=O)O)C(=O)O)C(=O)O)C(=O)O)cc3)nc2c(=O)[nH]1 (stereo not given)	100% (inactive)
CCN(CC)c1ccc(/C=C\C(=O)c2ccc(NC(C)=O)cc2)cc1	71.9% (inactive)
COC1CC(C)C(OC)c2cc(O)cc(c2O)NC(=O)/C(C)=C/C=C\C(C)C(OC(N)=O)/C(C)=C\C(C)C1OC (stereo not given)	25.2% (inactive)
Cc1cccc2c(N)c3ccccc3nc12	-18.7% (active)
Cc1ccc(NC2=CC(=O)C(=O)c3ccccc32)cc1	28% (inactive)
CCCCCCCCCCCCCCCCCC[S+](C)CC (stereo not given)	36.3% (inactive)
